Measured potencies and affinities stand elsewhere.
Tests used:
Staphylococcus aureus = conditions: Concentration 20 uM; ASSAY_TEST Inhibition of Bacterial Growth; detection method Absorption (OD600); MEDIA CAMHB; plate type 384well; NBS; CORNING #3640; time 18 hr
Escherichia coli = conditions: Concentration 20 uM; ASSAY_TEST Inhibition of Bacterial Growth; detection method Absorption (OD600); MEDIA CAMHB; plate type 384well; NBS; CORNING #3640; time 18 hr

| Structure (SMILES) | Inhibition (Staphylococcus aureus) [%] | Inhibition (Escherichia coli) [%] |
| --- | --- | --- |
| Cc1cc2c(s1)Nc1ccccc1N=C2N1CCN(C)CC1 [OLANZAPINE] | 9.67 | 0.45 |
| CN(C)CCC(c1ccc(Cl)cc1)c1ccccn1.O=C(O)/C=C\C(=O)O (configuration not stated) [CHLORPHENIRAMINE MALEATE] | -22.38 | 7.3 |
| CCc1c(C)[nH]c2c1C(=O)C(CN1CCOCC1)CC2.Cl (configuration not stated) [MOLINDONE HYDROCHLORIDE] | -5.38 | 4.7 |
| NC(=O)c1cnccn1 [PYRAZINAMIDE] | 14.57 | 2 |
| O=C(CCCN1CC=C(n2c(=O)[nH]c3ccccc32)CC1)c1ccc(F)cc1 [DROPERIDOL] | 14.29 | -7.37 |
| Nc1nnc(-c2cccc(Cl)c2Cl)c(N)n1 [LAMOTRIGINE] | 8.71 | 4.49 |
| CC(=O)NS(=O)(=O)c1ccc(N)cc1 [SULFACETAMIDE] | 13.64 | 1.92 |
| CCOC(=O)OC(C)OC1=C(C(=O)Nc2ccccn2)N(C)S(=O)(=O)c2ccccc21 (configuration not stated) [AMPIROXICAM] | 16.07 | -0.97 |
| COc1cc(OC)c(C(=O)CCCN2CCCC2)c(OC)c1.Cl | 14.97 | 2.85 |
| CO[C@H]1O[C@@H]2O[C@@]3(C)CC[C@H]4[C@H](C)CC[C@@H]([C@H]1C)[C@@]24OO3 | 8.78 | 13.66 |
| CC[C@@H]1C(=O)OC[C@@H]1Cc1cncn1C.Cl [PILOCARPINE HYDROCHLORIDE] | 15.92 | 5.77 |
| O=[N+]([O-])c1cccc2cn[nH]c12 [7-NITROINDAZOLE] | 16.98 | 6.38 |
| C[C@@H](O)[C@H]1C(=O)N2C(C(=O)O)=C(S[C@@H]3CN[C@H](C(=O)N(C)C)C3)[C@H](C)[C@H]12 [MEROPENEM] | -14.17 | 7.87 |
| CN1CC(=O)N2[C@H](c3ccc4c(c3)OCO4)c3[nH]c4ccccc4c3C[C@@H]2C1=O | 6.36 | 0.57 |
| CC(C)c1nc(CN(C)C(=O)N[C@H](C(=O)N[C@@H](Cc2ccccc2)C[C@H](O)[C@H](Cc2ccccc2)NC(=O)OCc2cncs2)C(C)C)cs1 [RITONAVIR] | 13.2 | -0.63 |
| CC#C[C@]1(O)CC[C@H]2[C@@H]3CCC4=CC(=O)CCC4=C3[C@@H](c3ccc(N(C)C)cc3)C[C@@]21C [MIFEPRISTONE] | 11.2 | -7.81 |
| O=C(O)CCNC(=O)c1ccc(N=Nc2ccc(O)c(C(=O)O)c2)cc1 | 1.56 | -1.37 |
| O=c1cnn([C@@H]2O[C@H](CO)[C@@H](O)[C@H]2O)c(=O)[nH]1 [6-AZAURIDINE] | -22.3 | 4.59 |
| CC(C[N+](C)(C)C)OC(N)=O.[Cl-] (configuration not stated) [BETHANECHOL CHLORIDE] | 5.38 | -1.38 |
| Cc1ncc([N+](=O)[O-])n1CC(O)CCl (configuration not stated) [ORNIDAZOLE] | 10.83 | 5.05 |
| CN1CCC(=C2c3ccccc3C=Cc3ccccc32)CC1.Cl [CYPROHEPTADINE HYDROCHLORIDE] | 5.98 | 6.77 |

| Structure (SMILES) | Inhibition (Staphylococcus aureus) [%] | Inhibition (Escherichia coli) [%] |
| --- | --- | --- |
| C[C@]12C=CC(=O)C=C1CC[C@@H]1[C@@H]2[C@@H](O)C[C@@]2(C)[C@H]1CC[C@]2(O)C(=O)COC(=O)CCC(=O)[O-].[Na+] [PREDNISOLONE SODIUM SUCCINATE] | 5.71 | 1.73 |
| Cc1nc2ccccn2c(=O)c1CCN1CCC(C(=O)c2ccc(F)cc2)CC1 [PIRENPERONE] | 1.36 | 7.4 |
| CCN1CCCC1CNC(=O)c1cc(S(=O)(=O)CC)c(N)cc1OC (configuration not stated) [AMISULPRIDE] | 15.04 | -7.41 |
| O=C([O-])c1cc(=O)c2c(OCC(O)COc3cccc4oc(C(=O)[O-])cc(=O)c34)cccc2o1.[Na+].[Na+] [CROMOLYN SODIUM] | 9.1 | -1.24 |
| CC(C)Oc1ccc2c(=O)c(-c3ccccc3)coc2c1 [IPRIFLAVONE] | 16.93 | 5.9 |
| Cc1ccc(C)c(OCCCC(C)(C)C(=O)O)c1 [GEMFIBROZIL] | 11.1 | 2.56 |
| Cc1cccc(C)c1NC(=O)C(C)N (configuration not stated) [TOCAINIDE] | 2.4 | 3.98 |
| Nc1nc(O)c2ncn(CCC(CO)CO)c2n1 [PENCICLOVIR] | 6.12 | 2.89 |
| CS(=O)(=O)c1ccc(C2=C(c3ccccc3)C(=O)OC2)cc1 [ROFECOXIB] | 8.94 | -7.03 |
| Cl.O=C(c1ccc(OCCN2CCCCC2)cc1)c1c(-c2ccc(O)cc2)sc2cc(O)ccc12 [RALOXIFENE HYDROCHLORIDE] | 16.87 | -1.03 |
| NC(=O)N1c2ccccc2CC(=O)c2ccccc21 [OXCARBAZEPINE] | 15.1 | -1.4 |
| CCCCC(=O)O[C@H]1CC[C@H]2[C@@H]3CCc4cc(O)ccc4[C@H]3CC[C@]12C [ESTRADIOL VALERATE] | 3.82 | 3.72 |
| CN1CCN(CC/C=C2/c3ccccc3Sc3ccc(S(=O)(=O)N(C)C)cc32)CC1 [THIOTHIXENE] | 8.53 | 3.6 |
| Nc1nc(Cl)nc2c1ncn2[C@H]1C[C@H](O)[C@@H](CO)O1 [CLADRIBINE] | 6.87 | 14.09 |
| O=C1c2c(O)cc(O)cc2O[C@H](c2ccc(O)c(O)c2)[C@@H]1O | 15.43 | -4.02 |
| CC(C(=O)[O-])c1ccc(CC2CCCC2=O)cc1.[Na+] (configuration not stated) [LOXOPROFEN SODIUM] | 9.06 | -0.84 |
| CCCCN1CCCC1CNC(=O)c1cc(C#N)c2ccccc2c1OC (configuration not stated) [NAFADOTRIDE] | 6.62 | 2.47 |
| Cl.Clc1ccccc1CN1CCc2sccc2C1 [TICLOPIDINE HYDROCHLORIDE] | 6.77 | 1.84 |
| C[C@@H]1C[C@H]2[C@@H]3C[C@H](F)C4=CC(=O)C(Cl)=C[C@]4(C)[C@@]3(F)[C@@H](O)C[C@]2(C)[C@@]1(O)C(=O)CO [HALOMETASONE] | 3 | 4.02 |
| CC(N)C12CC3CC(CC(C3)C1)C2.Cl (configuration not stated) [RIMANTADINE HYDROCHLORIDE] | 6.08 | -3.07 |
| NS(=O)(=O)c1cc2c(cc1Cl)N=CNS2(=O)=O [CHLOROTHIAZIDE] | 7.87 | -2.82 |

| Structure (SMILES) | Inhibition (Staphylococcus aureus) [%] | Inhibition (Escherichia coli) [%] |
| --- | --- | --- |
| C[C@]12C=CC(=O)C=C1CC[C@@H]1[C@@H]2C(=O)C[C@@]2(C)[C@H]1CC[C@]2(O)C(=O)CO [PREDNISONE] | 12.15 | 4.61 |
| O=C(O)c1cc(/N=N/c2ccc(S(=O)(=O)Nc3ccccn3)cc2)ccc1O [SULFASALAZINE] | -13.67 | 7.84 |
| O=C1CN(/N=C/c2ccc(-c3ccc([N+](=O)[O-])cc3)o2)C(=O)[N-]1.[Na+] [DANTROLENE SODIUM] | 4.1 | -9.64 |
| Cc1cccc(CN2CCN(C(c3ccccc3)c3ccc(Cl)cc3)CC2)c1.Cl.Cl (configuration not stated) | 9.26 | 2.8 |
| CCCCC[C@H](O)/C=C/[C@H]1[C@H](O)CC(=O)[C@@H]1CCCCCCC(=O)O [ALPROSTADIL] | 3.1 | 6.55 |
| CCOC(=O)C1(CCCCCCOc2ccc(Cl)cc2)CO1 (stereo not drawn) [rac-ETOMOXIR] | 3.7 | -5.87 |
| CC(CCCCC(=O)Nc1ccc(C(F)(F)F)cc1)NCCc1c[nH]cn1.O=C(O)/C=C\C(=O)O.O=C(O)/C=C\C(=O)O (configuration not stated) | 7.23 | 3.85 |
| CN(C)CCOC(C)(c1ccccc1)c1ccccn1.O=C(O)CCC(=O)O (configuration not stated) [DOXYLAMINE SUCCINATE] | 2.51 | 3.89 |
| O=c1[nH]c(=O)n(C2CCCO2)cc1F (configuration not stated) [TEGAFUR] | 17.75 | 8.41 |
| Oc1ccc(/C=C/c2cc(O)cc(O)c2)cc1 [RESVERATROL] | 19.49 | 1.45 |
| Cc1cccc(CCN2CCC(C(=O)c3ccc(NS(C)(=O)=O)cc3)CC2)n1.Cl.Cl | 15.03 | -5.54 |
| CC(C)(C#N)c1cc(Cn2cncn2)cc(C(C)(C)C#N)c1 [ANASTROZOLE] | -10.48 | 4.02 |
| Cc1cn([C@H]2C=C[C@@H](CO)O2)c(=O)[nH]c1=O [STAVUDINE] | 17.22 | 4.38 |
| O=C(NCCN1CCOCC1)c1ccc(Cl)cc1 [MOCLOBEMIDE] | 3.95 | 0.74 |
| COc1cc2nc(N3CCN(C(=O)C4CCCO4)CC3)nc(N)c2cc1OC (configuration not stated) [TERAZOSIN] | 8.19 | -0.53 |
| CCCOc1ccc(C(=O)OCCN(CC)CC)cc1N.Cl [PROPARACAINE HYDROCHLORIDE] | -1.38 | 2.71 |
| Cc1[nH]cnc1CN1CCc2c(c3ccccc3n2C)C1=O.Cl [ALOSETRON HYDROCHLORIDE] | 8.61 | 9.19 |
| CCCCC1=NC2(CCCC2)C(=O)N1Cc1ccc(-c2ccccc2-c2nnn[nH]2)cc1 [IRBESARTAN] | 6.34 | -3.35 |
| CCOC(=O)c1ccc(OC(=O)CCCCCN=C(N)N)cc1.CS(=O)(=O)O | 11.22 | -0.78 |

Source: ChEMBL document CHEMBL4513141, “CO-ADD screening of NIH (USA) - Clinical Collection” (2021)
